Measurements reported in the supplement of paper PMC6555819.

How the values were obtained:
Experiment in all cases: PBM binding z-score (relative to random genomic background probes); higher = stronger binding; sequences stand for … in GC…GCGATTGACAGCGTAGAATGAAGG
[1] = test system: FXR:RXRa (NR concentration 270 nM, RXRa partner concentration 90 nM)
How it was run: (§1)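 Binding z-scores take random background probes as their reference. They come from custom Agilent 4×180K protein-binding microarrays incubated 1 h with ligand-free nuclear receptor dimers, with antibodies against each partner (one per run) detecting binding. Scanned fluorescence was regression-normalized.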

[2] = test system: LXRa:RXRa (NR concentration 270 nM, RXRa partner concentration 90 nM)
How it was run: as §1

[3] = test system: LXRa homodimer (NR concentration 270 nM)
How it was run: as §1

[4] = test system: LXRb:RXRa (NR concentration 270 nM, RXRa partner concentration 90 nM)
How it was run: as §1

[5] = test system: LXRb homodimer (NR concentration 270 nM)
How it was run: as §1

[6] = test system: PPARa:RXRa (NR concentration 270 nM, RXRa partner concentration 90 nM)
How it was run: as §1

[7] = test system: PPARg:RXRa (NR concentration 180 nM, RXRa partner concentration 90 nM)
How it was run: as §1

[8] = test system: PPARg:RXRa 270nM:90nM, anti-RXR (NR concentration 270 nM, RXRa partner concentration 90 nM)
How it was run: as §1

[9] = test system: PPARg:RXRa 30nM:10nM, anti-RXR (NR concentration 30 nM, RXRa partner concentration 10 nM)
How it was run: as §1

[10] = test system: PPARg:RXRa 90nM:30nM, anti-RXR (NR concentration 90 nM, RXRa partner concentration 30 nM)
How it was run: as §1

Row | Sequence | PBM binding z-score [1] | PBM binding z-score [2] | PBM binding z-score [3] | PBM binding z-score [4] | PBM binding z-score [5] | PBM binding z-score [6] | PBM binding z-score [7] | PBM binding z-score [8] | PBM binding z-score [9] | PBM binding z-score [10]
1 | GCTTGTTGATCAAGGTTAAGAAAGACTAAGCTAA | -0.091 | 0.792 | -0.456 | 0.239 | -0.437 | 1.09 | -0.203 | 0.401 | -0.0921 | 0.472
2 | GATACAGGGTCAAGGCCATAGTACGCGTATTGAT | 6.45 | 4.12 | 0.059 | 3.75 | 0.018 | 5.51 | 6.08 | 5.45 | 2.63 | 4.43
3 | ATCGAAAGGTCGAAGGTGAATATACCCACCCGAA | 5.04 | 4.06 | 0.547 | 3.42 | 0.763 | 5.24 | 5.61 | 5.45 | 2.92 | 4.71
4 | TGTCAAAGTTCAAAGGTAACGTAAGTATCCACAC | 6.82 | 6.64 | 4.55 | 4.83 | 2.02 | 5.9 | 8.46 | 7.64 | 5.11 | 7.32
5 | AGTCAAAGTCCACTAGGTAACGTAAGATTCAGCT | -0.195 | -0.249 | -0.162 | -0.0956 | 0.0347 | 0.0628 | 0.58 | 0.278 | 0.0579 | 0.146
6 | TCGTATAGGTAATACAGGTGAAAGTCGGCATCTA | 0.718 | 1.21 | 0.63 | 0.967 | -0.231 | 1.75 | 0.665 | 1.96 | 2.76 | 2.39
7 | CCGACTGGGGCAAAAAGGTTACCATACCATCCGG | 0.468 | 0.384 | -0.0503 | 1.14 | -0.735 | 2.38 | 1.48 | 1.95 | 0.214 | 1.25
8 | TAGCCTAGGTCATTGGGCCCGTATAGTACGCATC | 4.15 | 3.59 | 0.962 | 2.9 | 0.67 | 3.84 | 2.27 | 2.57 | 0.517 | 1.74
9 | CCTGCTAGGTCAATGGTTAGCTAAAGCAGCTCGC | 2.78 | 1.76 | -0.418 | 1.44 | -0.3 | 2.63 | 3.33 | 3.77 | 1.16 | 3.2
10 | TCTTGTAGAACAAGCAGGTTAAGAAAGCCTGAGT | 0.0411 | -0.117 | -0.158 | -0.0832 | -0.582 | 0.777 | -0.27 | 1.19 | 2.58 | 1.82
11 | TCTTGTAGATCAAGCAGGTTAAAAAAGCCTGAGT | 0.399 | 0.66 | 0.0137 | 0.802 | -0.381 | 1.05 | -0.353 | 1.21 | 2.5 | 1.89
12 | TAGCCTAGGTCATTGGTCCAGTATAGTACGCATC | 3.97 | 3.31 | 1.33 | 2.7 | 0.535 | 3.56 | 2.48 | 2.55 | 0.941 | 2.27
